Screens from PubChem BioAssay.
SNCA viab count: reduces viability of HEK-293 SNCA reporter cells | HEK-293-SNCA-luc viability, GF-AFC fluorescence, 24 h | Potency, µM (doses to about 57.1 µM), hits mostly cytotoxic | 0.12% of 150,000 active; also: nearly all actives have a fitted effect of over 30% in size
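Cytotoxicity counterscreen: after 24 h compound treatment of genome-edited SNCA-luciferase HEK-293 cells, live-cell protease substrate GF-AFC read by fluorescence after 30 min; activity scaled between DMSO (0%) and medium-only (-100%), curves Hill-fitted.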
SNCA expr inh: SNCA gene expression inhibition; HEK-293 SNCA-luciferase knock-in, luminescence, 24 h; Potency, µM (top dose mostly 57.2 µM), actives largely listed as inhibitors; 0.17% of 140,000 active; also: nearly all actives have a fitted effect of over 45% in size
IP6K1 inh: inhibitors of human IP6K1; Q92551; IP6K1 kinase, ADP-Glo luminescence, 2 h; stronger effect = lower value; activity change, % (series mostly up to about 58 µM); 0.81% of 140,000 active; AID 1645851; in the data active = activity change below about -25%
Target sequence (Q92551 whole entry, looked up): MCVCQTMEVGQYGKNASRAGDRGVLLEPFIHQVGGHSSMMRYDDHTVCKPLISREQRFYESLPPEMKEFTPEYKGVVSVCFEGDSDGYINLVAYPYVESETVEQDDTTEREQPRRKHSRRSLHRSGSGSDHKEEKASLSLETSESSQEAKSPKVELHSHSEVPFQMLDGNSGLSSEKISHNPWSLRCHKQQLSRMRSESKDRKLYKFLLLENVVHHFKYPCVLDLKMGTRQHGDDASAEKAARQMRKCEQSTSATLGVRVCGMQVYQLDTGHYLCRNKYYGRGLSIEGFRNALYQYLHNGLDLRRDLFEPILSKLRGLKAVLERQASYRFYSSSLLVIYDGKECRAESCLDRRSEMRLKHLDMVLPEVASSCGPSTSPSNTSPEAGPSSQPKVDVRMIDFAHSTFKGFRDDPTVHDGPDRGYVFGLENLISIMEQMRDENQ
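ADP-Glo luminescence measures ADP made by human IP6K1 during a 2 h RT reaction with ATP/IP6 (mix at 1.3 mM/130 uM); top library doses 57.5 and 19.1 uM final.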
KDM5B inhibitor: blocks human KDM5B histone demethylase activity. Q9UGL1. KDM5B demethylase, FDH-coupled NADH fluorescence (FDH is formaldehyde dehydrogenase). Potency, µM (titrated, usually from 57.7 µM), usual class: inhibitors. 2.6% of 220,000 active. AID 1347165; also: nearly all actives have a fitted effect of over 70% in size
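Coupled FDH/NAD⁺ fluorescence readout. KDM5BΔAP 200 nM final; compound titration, 10 min RT preincubation; substrate mix 12.5 µM H3K4me3, 25 µM 2-OG, 50 µM Fe(II), 100 µM ascorbate, 0.25 mM NAD⁺, 0.25 U/mL FDH; ΔRFU over 30 min.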
A number is an active result; – = inactive; ? = inconclusive; · = no result shown; [ ] = another dose, or the depositor's remark. The list is not random: actives were taken first. Their share in the collection is about 2.8%. Unless noted, calls follow the shape of the dose curve; as a rule, active = well fitted curve in the direction sought with a large enough effect; inconclusive = small, poorly fitted or top-dose-only effect, or another doubt; inactive = no such curve, though single readings can be large; an effect the other way counts as inactive or inconclusive.

SMILES	SNCA viab count	SNCA expr inh	IP6K1 inh	KDM5B inhibitor
COc1cc(-c2cn(C)c(=O)n3cc(COc4ccnn4C)nc23)ccn1	–	–	–	35µM
O=C(C1CCCN(c2nc3ncccc3o2)C1)N1CCN(c2ncccn2)CC1 (configuration not stated)	–	–	–	25.1µM
O=C(CCC1CCN(c2cc(NC3CC3)ncn2)CC1)NCC1CC1	–	1.4µM	–	–
COc1ccc2c(CCNC(=O)c3ccccc3OC)c[nH]c2c1	·	·	·	–
COc1ccc(CN(C)C(=O)Cn2nnnc2CN2CCOCC2)c2cccnc12	–	–	–	22µM
COc1ccc2nc(C[C@@H]3C[C@@H](C(C)C)[C@H](CNC(=O)Nc4ccc(F)cc4)C=C3C)[nH]c2c1	?	?	–	–
C=C(C)CN1CCCC(C(=O)NCC2CC2)C1 (configuration not stated)	·	·	·	–
Cc1ccccc1-c1ncc2c(n1)OCCN(c1ccccc1)C2=O	–	–	–	–
O=C(Cc1ccccc1)N1CCC(Oc2cccc(F)c2)C1 (configuration not stated)	–	–	–	–
CCc1ccccc1NC(=O)Cn1ccn2nc3c(c2c1=O)CCCC3	–	–	–	35µM
COc1ccc(-c2cn(C)c(=O)n3cc(CN(C)C)nc23)cc1OC	–	–	–	35µM
COc1ccc(-c2cc(C(=O)O)cc(S(=O)(=O)N3CCN(C)CC3)c2)cc1	–	–	–	16µM
Cc1ccc(-c2ccc3nnc(CNC(=O)c4cc(Cl)ccc4F)n3n2)cc1	–	–	–	28µM
COc1ccccc1-c1cc(C(=O)Nc2ccc(C)cc2)nn2cnnc12	–[12.5 µM]	–	–	·
O=C(NCCCn1ccnc1)c1ccc(Cl)cc1	·	·	·	–
COc1ccc(/C=C/c2nc3c(ccc4ccccc43)s2)c(OC)c1OC	·	·	·	–
O=C(Cc1c[nH]c(=O)[nH]c1=O)NCc1cccnc1Oc1ccccc1F	–	–	–	–
COc1ccccc1CNC(=O)C1CN(C2CCCC2)C(=O)N1 (configuration not stated)	–[12.5 µM]	?	–	·
Cc1ccc2c(c1)N(C(=O)N1CCC(C(=O)NCCc3ccccc3)CC1)CC(C)O2 (configuration not stated)	–	–	–	–
Cc1nnc(-c2cc(Nc3cccc(N(C)C)c3)ccn2)n1Cc1ccccc1	–	–	–	32µM
COCCOc1ccc(C(=O)N[C@@H]2CNCCC[C@H]2O)cc1	–	–	–	–
CCCc1nnc(NC(=O)C2CCN(C(=O)c3ccccc3F)CC2)s1	·	·	·	–
N#Cc1ccc(NC(=O)c2nn(C3CCS(=O)(=O)C3)c3c2CCCC3)cc1 (configuration not stated)	·	·	·	–
CC(C)c1ccc(CC(=O)N2CCCc3ncc(C(=O)Nc4ccccc4)cc32)cc1	?	?	–	?
COc1cc2ncnc(Nc3ccc(F)c(Cl)c3)c2cc1NC(=O)/C=C/CN1CCCCC1	24µM	·	–	·
SMILES	SNCA viab count	SNCA expr inh	IP6K1 inh	KDM5B inhibitor
O=C1OCCN1CCNc1ccc(-c2nc(-c3ccccc3F)no2)cn1	–	–	–	28.2µM
Cc1nn2c(c1-c1ccccc1Oc1ccccc1)N(Cc1cccc(O)c1)CCC2	?	?	–	?
COc1cccc(C(=O)N[C@H]2[C@H](O)[C@H](O)C[C@@H]2c2ccc(N3CCOCC3)nc2)c1	–	–	–	35µM
CN(C)c1ccc(-c2nnc([C@H]3CCN(Cc4ccccc4)C3)o2)cc1	–	–	–	?
CCCN1CCc2[nH]cnc2C12CCN(C(=O)c1cnn3ccccc13)CC2	–	–	–	25µM
Cc1ccc(Nc2nc(N)c(C(=O)c3ccccc3Cl)s2)c(C)c1	·	·	·	–
Cn1cccc1-c1noc(C2CCN(Cc3nc(-c4ccc(F)cc4)no3)CC2)n1	–	–	–	·
COc1ccc(-c2nnc3ccc(NCCc4ccccn4)nn23)nc1	–	–	–	40µM
COCCc1nc(CNC(=O)C(c2cccc(F)c2)N(C)C)no1 (configuration not stated)	–	–	–	22µM
Cc1ccc(NC(=O)c2cc(NC(=O)C3CC3)cc3nc(C)ccc23)cc1	–	–	–	?
O=C(Cc1ccccc1F)N1CC(Oc2ccc(-c3noc(-c4cccnc4)n3)cc2)C1	?	?	–	?
CC(=O)N1CCC(c2nnc3n2C(C(=O)NCc2ccc(Cl)cc2)CC3)CC1 (configuration not stated)	–	–	–	·
COc1ccc(C(=O)NCCn2ccn3nc(-c4ccc(F)cc4)cc3c2=O)cn1	–	–	–	25µM
Cc1ccccc1-c1nc(N2CCOCC2)cc2c1CN(c1ccccc1)C2=O	–	–	–	35.5µM
C#CCNC(=O)c1nc(-c2cc(Cl)cc(Cl)c2)c2ccccn12	–	–	–	10µM
CNC(=O)c1cc(Br)cn2ccnc12	–	–	–	35µM
O=C1CCC2(CCCN(c3ncc(Cl)cc3F)C2)CN1Cc1cccnc1 (configuration not stated)	–	–	–	28µM
CC(C)c1ccc(NC(=O)CN2C(=O)C(c3ccccc3)=NC23CCCCC3)cc1	·	·	·	–
CCCCn1nc(C2CCOC2)nc1-c1cnc(NC)nc1 (configuration not stated)	–	–	–	25µM
Cc1ccc(S(=O)(=O)N2CCC(n3cnnc3C)CC2)cc1F	–	–	–	–
CCc1cccc(NC(=O)c2cc3n(n2)CC(c2ccc4c(c2)OCO4)OC3)c1 (configuration not stated)	?	–	–	?
Cc1cn2nc(C(=O)N3CCCC3)cc2c(N(C)Cc2ccccc2)n1	?	?	–	?
COc1ccc(C(=O)N2CCC[C@H]2c2nc(-c3ccc(OC)c(OC)c3)no2)c(C)c1	–	–	–	28.2µM
CCc1noc(-c2cccn3c(CNC(=O)c4ccoc4)nnc23)n1	–	–	–	14µM
COc1ccc2nc3n(c2c1)[C@@H](CNC(=O)C1CCOCC1)COC3	–	–	–	39.8µM
SMILES	SNCA viab count	SNCA expr inh	IP6K1 inh	KDM5B inhibitor
O=C(NCc1ccc2c(c1)OCO2)c1nc(-c2ccc(Cl)cc2)c2cnccn12	–	–	–	28µM
COCCNC(=O)C1(C)CCCc2cnc(Nc3ccccc3)nc21 (configuration not stated)	–	–	–	–
CN1CCN(c2cc(=O)c3ccnc(-c4cn[nH]c4)c3o2)CC1	–	–	–	28.2µM
COc1ccc(C(=O)NCc2nnc3ccc(-c4ccc(Cl)cc4)nn23)c(OC)c1	–	–	–	–
CCn1c2ccccc2c2cc(CN3CCN(Cc4ccc(Cl)cc4)CC3)ccc21	–	?	–	?
COc1ccccc1-c1nc(C(=O)NCCc2ccc(Cl)cc2)n2ccccc12	–	–	–	79µM
CC(C)n1nc(OC(C)(C)C(=O)Nc2cccnc2)c2cc(CN3CCOCC3)ccc21	–	–	–	?
CN(C)c1ccc(CN2CCNc3cc(Nc4ccccc4)ncc3C2)cc1	?	–	–	39.8µM
CCOc1ccc(Cc2nc(-c3c(C)nc4ccccn34)cs2)cc1	12µM	·	–	·
COc1ccc(CN2CCn3c(nnc3C3CCNCC3)C2)cc1	–	–	–	–
Cc1ccccc1Cc1noc(-c2nc(-c3ccc4c(c3)OCO4)no2)n1	–	?	–	28µM
Cc1ccc(C)c(-c2csc(-c3ccccc3)n2)c1	·	·	·	–
